Results published in PubChem BioAssay (NCATS).
Inconclusive results are not listed. The source made the active and inactive calls. Unless noted, calls come from the whole dose curve; as a rule, active = well fitted curve in the direction sought with a large enough effect; inconclusive = small, poorly fitted or top-dose-only effect, or another doubt; inactive = no such curve, though single readings can be large; an effect the other way counts as inactive or inconclusive.

Columns and labels:
[1] = Validation screen for small molecules that induce DNA re-replication in MCF 10A normal breast cells (AID 463097); details: MCF 10A cells, DNA re-replication phenotype imaging; series mostly up to 46.1 µM; note: nearly all actives have a fitted effect of over 60% in size
How it was run: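 Read-out is Hoechst total nuclear intensity by fluorescence scanning imager, flagging increased high-DNA-content nuclei. Compounds were incubated with MCF 10A cells for 48 hr (37 C, 5% CO2) before 40 min staining.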

[2] = High Content Imaging Cell-Based qHTS for Inhibitors of the mTORC1 Signaling Pathway in MEF (Tsc2-/-, p53-/-) Cells (AID 2666); details: at 38.3 µM (top of the series);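 note: percent of cells scored positive for phospho-rpS6 Ser235/236 immunostaining by imaging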
How it was run: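 MEF Tsc2-/- p53-/- (empty vector), DMEM/10% FBS; cpd 24 h 37 °C; PFA fix, Alexa-488 p-rpS6 S235/236 Ab, Hoechst; imaged; rapamycin-defined inhibition; % positive cells/well.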

[3] = High Content Imaging Cell-Based qHTS for Inhibitors of the mTORC1 Signaling Pathway in MEF Cells (AID 2667); details: series mostly up to 38.3 µM;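 note: Tsc2-/- p53-/- MEFs stably re-expressing wild-type Tsc2 exposed 24 h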
How it was run: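 Read-out is the share of phospho-rpS6-positive cells per well, from Hoechst-normalized Alexa-488 Ser235/236 staining imaged on IN Cell. Cells: WT Tsc2-expressing Tsc2-/-, p53-/- MEFs exposed to compound for 24 hrs.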

[4] = Cytometry Cell-Based qHTS for Inhibitors of the mTORC1 Signaling Pathway in MEF cells (AID 2668); details: mTORC1 pathway readout; series mostly up to 38.3 µM;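 note: Tsc2-/- p53-/- mouse embryonic fibroblasts stably re-expressing wild-type Tsc2; percent cells positive for phospho-rpS6 Ser235/236 relative to propidium iodide stain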
Excerpt: NIH Molecular Libraries Probe Production Centers Network [MLPCN]
(§1) NIH Chemical Genomics Center [NCGC]
Assay Submitter (PI): Blenis, John; Hoffman, Greg; Harvard University
NCGC Assay Overview: The mammalian target of rapamycin (mTOR) is an intracellular serine/threonine kinase Aberrant regulation of mTOR signaling plays a causative role in a number of human diseases, including cancer, benign tumors such as lymphangioleiomyomatosis (LAM) and Tuberous Sclerosis Complex (TSC), and metabolic diseases such as diabetes and obesity. This project aims to identify inhibitors of ribosomal protein S6 (rpS6) phosphorylation. The phosphorylation of rpS6 is a key event downstream of mTOR activation. The assay uses a phospho-specific antibody of phospho-rpS6 to detect inhibitors of mTOR activation. Mutations in the Tsc1 and Tsc2 genes are the underlying genetic lesions responsible for TSC, causing constitutive activation of the mTORC1 pathway and leading to profound effects on cell metabolism. […]
For quantitative high throughput analysis of mTORC1 signaling, we developed a cell-based assay for immuno-fluorescence based detection of rpS6 phosphorylation on the Acumen Explorer that will be used a platform for the primary small molecule screen. […] The fluorescence emission from the Alexa-488 conjugated rpS6 phospho-235/236 antibody staining is selected using a […] band pass filter. Fluorescence emission from the PI stain is selected using a 575-640 nm band pass filter. The normalized phospho-S6 staining is calculated as the ratio of the integrated Alexa 488 intensity divided by the integrated PI intensity for the single concentration rapamycin control (7.5 nM) and DMSO columns. […]

[5] = molecular target: Ubiquitin carboxyl-terminal hydrolase 2 (Homo sapiens) (UniProt O75604); experiment: qHTS Validation Assay for Inhibitors of Ubiquitin-specific Protease USP2a Using CHOP2 as the Reporter (AID 463106); details: USP2a cleavage of CHOP2 reporter, enzymatic; series mostly up to 38.3 µM
How it was run: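 Fluorescence read-out at Ex 485nm/Em 531nm after 60min RT, following addition of 25nM Ub-CHOP2 plus 25nM reporter substrate to USP2 core (10nM) pretreated 30min with compound. Data normalized to NEM full inhibition; concentration-response curves fitted.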

[6] = molecular target: DNA polymerase III PolC-type (Bacillus subtilis (strain 168)) (UniProt P13267); experiment: qHTS Validation Assay for the Inhibitors of DNA Replication in Gram-Positive Bacteria (AID 485295); details: Gram-positive bacterial DNA replication assay; series mostly up to 57.1 µM;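 note: reconstituted holoenzyme with PolC plus beta clamp SSB and primase; PicoGreen fluorescence of double-stranded DNA made on primed circular M13 template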
How it was run: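 Double-stranded DNA product detected by PicoGreen fluorescence after EDTA quench. Compound incubated with B. subtilis holoenzyme (PolC, beta subunit, SSB, primase) before substrate addition; primed replication of M13Gori with dNTPs and NTPs at room temperature; DMSO defines 0% inhibition.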

[7] = molecular target: Tumor susceptibility gene 101 protein (Homo sapiens) (UniProt Q99816); experiment: qHTS Validation Assay for Iinhibitors of HIV-1 Budding by Blocking the Interaction of PTAP/TSG101 (AID 485342; calls by dose curve); details: TSG101-PTAP binding, fluorescence polarization, 4-point titration; series mostly up to 115 µM
How it was run: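 Fluorescence polarization of 50 nM FITC-PTAP peptide bound to 10 uM Tsg101 binding domain was read after 20 min room-temperature incubation with compounds, in 10 mM HEPES pH 7.5, 0.15 M NaCl, 0.01% Tween 20.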

[8] = qHTS Validation Assay to Find Inhibitors of Chronic Active B-Cell Receptor Signaling (AID 485345; active = well fitted curve in the direction sought with a large enough effect in the main read-out, with a control signal flat, not every such curve was filed as active); details: ABC-DLBCL cells, chronic BCR signaling reporter, CBG luciferase; series mostly up to 46.1 µM
How it was run: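 TMD8 ABC-DLBCL cells stably carrying doxycycline-inducible IkappaBalpha–green luciferase fusion plus unfused red luciferase; compounds 46 uM to 3 nM, 4 h at 37C with doxycycline. Corrected green/red luminescence ratio normalized to 10 uM MG-132 and basal cell wells; curves fitted.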

[9] = molecular target: Beta-2 adrenergic receptor (Homo sapiens) (UniProt P07550); experiment: qHTS validation assay of beta-arrestin-biased ligands of beta2-adrenergic receptor (AID 485366); details: cell-based beta-arrestin recruitment to ADRB2, qHTS; series mostly up to 46.1 µM
Excerpt: NIH Molecular Libraries Probe Production Network [MLPCN]
as §1
PI: Bryan Roth and Bob Lefkowitz
The concept of biased agonism is an emerging concept of molecular pharmacology which proposes that seven transmembrane receptors (7TMRs) or G protein-coupled receptors (GPCRs), exist in multiple signaling conformations and complexes and that ligands (either agonists or antagonists) can induce signaling biased responses for distinct signal transduction cascades.
Furthermore, accumulating evidence over the last decade has drawn attention to a novel function of beta-arrestins as signal transducers that scaffold various signaling molecules upon activation of 7TMRs. […] This beta-arrestin-biased signaling presumably leads to distinct physiological outcomes from those by G protein activation.
Additionally, the active receptor conformations which […] on this beta-arrestin signaling are likely different from those activating G protein signaling
The goal of this screening project will be to discover and optimize novel beta-arrestin-biased ligands for beta2-AR signaling. […]
Tango cells were dispensed into white, solid, tissue-culture-treated 1536-well plates at 1500 cells/well in DMEM, containing 1% fetal bovine serum (FBS). […] Plates were then incubated for 15 minutes at room temperature, and subsequently measured on a ViewLux plate reader for luminescent signal using a clear filter with a 10 second exposure and 2x binning. The %Activity was determined from the corrected luminescence values.
Concentration-response curves were fitted to the signals arising from the resulting luminescence. The concentration-effect curves were then classified based on curve quality (r2), response magnitude and degree of measured activity, and compounds were subsequently categorized based on their curve class.
Keywords: biased agonism, beta2-AR, beta-arrestin, GPCR, 7TMR, Tango, luminescence, MLSMR, MLPCN, NIH Roadmap, qHTS, NCGC

[10] = molecular target: ATP-dependent 6-phosphofructokinase (Trypanosoma brucei brucei) (UniProt O15648); experiment: qHTS Validation Assay to Find Inhibitors of T. brucei phosphofructokinase (AID 485368); details: T. brucei PFK enzyme assay, qHTS 7-point titration; series mostly up to 57.5 µM
How it was run: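 Luminescent ADP detection measures PFK turnover of fructose-6-phosphate (0.5 mM) with ATP (0.1 mM) at pH 8.0. Reaction runs 45 min at room temperature with 1.25 nM enzyme; inhibitors tested as titrations up to 57 uM.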

Measured: outcome

DNA polymerase III PolC-type (Bacillus subtilis (strain 168)), sequence (P13267 whole entry, looked up): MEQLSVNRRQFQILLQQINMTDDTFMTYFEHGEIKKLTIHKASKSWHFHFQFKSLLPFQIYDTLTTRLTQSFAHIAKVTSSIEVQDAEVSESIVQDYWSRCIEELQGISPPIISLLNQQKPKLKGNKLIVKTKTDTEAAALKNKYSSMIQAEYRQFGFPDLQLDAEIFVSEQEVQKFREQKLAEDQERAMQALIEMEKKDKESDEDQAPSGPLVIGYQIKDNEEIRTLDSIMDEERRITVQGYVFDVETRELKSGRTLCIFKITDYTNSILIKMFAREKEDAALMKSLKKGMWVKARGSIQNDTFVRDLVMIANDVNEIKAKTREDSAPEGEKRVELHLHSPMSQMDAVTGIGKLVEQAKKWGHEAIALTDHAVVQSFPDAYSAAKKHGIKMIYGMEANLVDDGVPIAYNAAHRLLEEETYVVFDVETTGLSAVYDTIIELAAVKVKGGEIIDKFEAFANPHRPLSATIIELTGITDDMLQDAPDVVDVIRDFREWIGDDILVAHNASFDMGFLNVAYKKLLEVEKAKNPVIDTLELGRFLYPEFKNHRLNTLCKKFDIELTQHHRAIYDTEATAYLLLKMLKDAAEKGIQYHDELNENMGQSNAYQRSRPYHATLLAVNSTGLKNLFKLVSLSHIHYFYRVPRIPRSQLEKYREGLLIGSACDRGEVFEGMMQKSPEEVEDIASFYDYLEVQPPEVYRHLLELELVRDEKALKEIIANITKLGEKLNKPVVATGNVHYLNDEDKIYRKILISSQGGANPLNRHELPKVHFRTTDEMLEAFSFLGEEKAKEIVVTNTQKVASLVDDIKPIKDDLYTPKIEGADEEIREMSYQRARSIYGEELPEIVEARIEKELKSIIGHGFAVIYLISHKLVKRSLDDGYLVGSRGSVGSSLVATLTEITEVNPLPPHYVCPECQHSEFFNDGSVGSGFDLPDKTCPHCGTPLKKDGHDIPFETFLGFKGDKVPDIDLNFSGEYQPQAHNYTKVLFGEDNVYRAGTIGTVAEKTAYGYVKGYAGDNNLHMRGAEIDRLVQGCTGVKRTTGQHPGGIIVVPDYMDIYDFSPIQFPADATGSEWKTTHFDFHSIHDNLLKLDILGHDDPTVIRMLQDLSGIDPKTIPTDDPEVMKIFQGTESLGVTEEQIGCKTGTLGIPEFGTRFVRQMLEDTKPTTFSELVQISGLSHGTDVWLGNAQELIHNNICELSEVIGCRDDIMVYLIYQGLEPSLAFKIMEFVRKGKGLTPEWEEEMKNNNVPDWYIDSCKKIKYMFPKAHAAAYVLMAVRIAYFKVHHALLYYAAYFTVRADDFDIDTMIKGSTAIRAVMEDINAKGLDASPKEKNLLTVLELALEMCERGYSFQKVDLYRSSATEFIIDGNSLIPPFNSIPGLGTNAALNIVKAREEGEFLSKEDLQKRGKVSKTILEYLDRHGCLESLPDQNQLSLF
Ubiquitin carboxyl-terminal hydrolase 2 (Homo sapiens), sequence (O75604 whole entry, looked up): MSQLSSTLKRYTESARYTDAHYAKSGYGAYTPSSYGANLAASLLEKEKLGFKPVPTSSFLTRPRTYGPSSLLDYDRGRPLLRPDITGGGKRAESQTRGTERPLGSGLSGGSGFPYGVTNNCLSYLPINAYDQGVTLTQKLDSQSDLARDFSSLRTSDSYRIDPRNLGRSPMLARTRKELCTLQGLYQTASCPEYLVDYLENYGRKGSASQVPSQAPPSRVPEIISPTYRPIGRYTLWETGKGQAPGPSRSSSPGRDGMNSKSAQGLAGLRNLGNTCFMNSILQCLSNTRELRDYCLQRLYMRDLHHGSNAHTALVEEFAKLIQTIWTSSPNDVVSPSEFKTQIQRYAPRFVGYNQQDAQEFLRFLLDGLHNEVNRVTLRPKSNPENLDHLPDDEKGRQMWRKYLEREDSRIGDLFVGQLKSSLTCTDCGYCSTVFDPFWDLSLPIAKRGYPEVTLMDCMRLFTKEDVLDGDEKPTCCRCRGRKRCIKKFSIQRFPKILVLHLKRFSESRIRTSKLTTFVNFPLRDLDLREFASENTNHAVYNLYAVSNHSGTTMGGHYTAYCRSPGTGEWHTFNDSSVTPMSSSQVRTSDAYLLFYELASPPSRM
Beta-2 adrenergic receptor (Homo sapiens), sequence (P07550 whole entry, looked up): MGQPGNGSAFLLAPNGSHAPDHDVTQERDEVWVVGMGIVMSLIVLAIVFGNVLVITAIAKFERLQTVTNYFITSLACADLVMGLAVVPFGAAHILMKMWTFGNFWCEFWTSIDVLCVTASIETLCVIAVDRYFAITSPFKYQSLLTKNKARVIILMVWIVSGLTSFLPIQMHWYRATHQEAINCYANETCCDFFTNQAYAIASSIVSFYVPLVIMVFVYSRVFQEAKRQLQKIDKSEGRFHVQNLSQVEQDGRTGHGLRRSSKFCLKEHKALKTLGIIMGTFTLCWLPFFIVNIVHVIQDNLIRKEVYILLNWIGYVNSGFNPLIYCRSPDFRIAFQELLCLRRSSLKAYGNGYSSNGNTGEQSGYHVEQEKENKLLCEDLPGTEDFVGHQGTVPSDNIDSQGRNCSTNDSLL
Tumor susceptibility gene 101 protein (Homo sapiens), sequence (Q99816 whole entry, looked up, the tested form may be a part): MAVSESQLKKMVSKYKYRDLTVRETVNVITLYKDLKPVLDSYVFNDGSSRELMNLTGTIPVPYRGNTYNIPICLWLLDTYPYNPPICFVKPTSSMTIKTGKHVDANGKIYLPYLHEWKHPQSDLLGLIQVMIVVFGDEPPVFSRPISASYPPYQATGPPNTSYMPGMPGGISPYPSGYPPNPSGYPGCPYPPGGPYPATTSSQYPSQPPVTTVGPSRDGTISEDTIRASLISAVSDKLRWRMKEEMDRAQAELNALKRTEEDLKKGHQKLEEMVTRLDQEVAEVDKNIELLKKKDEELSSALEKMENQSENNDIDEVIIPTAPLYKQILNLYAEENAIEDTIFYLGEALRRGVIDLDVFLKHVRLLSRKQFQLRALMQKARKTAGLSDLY
ATP-dependent 6-phosphofructokinase (Trypanosoma brucei brucei), sequence (O15648 whole entry, looked up): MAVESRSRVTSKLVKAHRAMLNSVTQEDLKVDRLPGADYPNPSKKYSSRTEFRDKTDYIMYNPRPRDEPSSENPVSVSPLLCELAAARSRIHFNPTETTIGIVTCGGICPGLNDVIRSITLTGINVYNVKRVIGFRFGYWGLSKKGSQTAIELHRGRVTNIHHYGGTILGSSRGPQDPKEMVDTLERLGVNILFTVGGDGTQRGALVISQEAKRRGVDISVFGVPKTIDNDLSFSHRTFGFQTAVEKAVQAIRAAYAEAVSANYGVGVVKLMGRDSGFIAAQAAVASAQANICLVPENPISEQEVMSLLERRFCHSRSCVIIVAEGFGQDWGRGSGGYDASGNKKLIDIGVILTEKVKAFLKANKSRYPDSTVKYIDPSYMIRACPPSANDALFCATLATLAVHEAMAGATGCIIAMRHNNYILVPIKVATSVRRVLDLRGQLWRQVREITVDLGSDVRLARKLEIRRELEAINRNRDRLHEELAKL

N=c1ccn2c(n1)O[C@H]1[C@@H](O)[C@@H](CO)O[C@H]12
inactive: [1]

CN[C@H](CC(C)C)C(=O)N[C@H]1C(=O)N[C@@H](CC(N)=O)C(=O)N[C@@H]2C(=O)N[C@H]3C(=O)N[C@H](C(=O)N[C@H](C(=O)O)c4cc(O)cc(O)c4-c4cc3ccc4O)[C@H](O)c3ccc(c(Cl)c3)Oc3cc2cc(c3O[C@@H]2O[C@H](CO)[C@@H](O)[C@H](O)[C@@H]2O[C@H]2C[C@](C)(N)[C@H](O)[C@H](C)O2)Oc2ccc(cc2Cl)[C@H]1O
not listed: [1] | [10]
inactive: all other assays above

O=c1[nH]c(=O)n([C@H]2C[C@@H](O)[C@@H](CO)O2)cc1C=CBr
not listed: [1]
inactive: all other assays above

COc1ccc2cc([S+]([O-])Cc3ncc(C)c(OC)c3C)nc2c1
not listed: [1] | [8] | [10]
inactive: all other assays above
